Screens: PubChem, National Center for Advancing Translational Sciences (NCATS)
Rows were chosen to be rich in hits. Some 9% of all compounds tested hit in one or more screens of this group.
LMNA splice mod – qHTS Assay for Modulators of Lamin A Splicing; HeLa LMNA splicing GFP/RFP minigene ratio, 48 h; Potency, µM (highest dose often 46.1 µM), without a hit: at the top dose ratio change, negative = inhibition, usual class: inhibitors; 200,000 tested, 0.01% active; active = well fitted inhibition curve with a large enough effect in the signal ratio, with a control signal flat, not every such curve was filed as active; inconclusive = small, poorly fitted or top-dose-only effect, or effect the other way, or a change in a side signal; the % refers to the signal ratio
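S3 HeLa cells stably expressing lamin A-EGFP splicing minigene plus DsRed2, 600 cells/well, 48 h compound exposure at 37C. Laser-scanning cytometry; analysed as GFP (500-530 nm)/RFP (575-640 nm) total intensity ratio; 0.5% DMSO vehicle.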
IMPase Li cell – qHTS Assay for Identifying the Cell-Membrane Permeable IMPase Inhibitors: Potentiation with Lithium | CHO-M1 cells, IP1 TR-FRET (IP-One), carbachol + lithium | Potency, µM (doses to about 59.4 µM), inactives show top-dose activity, negative = IMPase inhibition, actives largely listed as inhibitors | 210,000 tested, 0.35% active | AID 1457, 2008;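 note: IP1 builds up when IMPase is blocked and the TR-FRET signal falls; plate controls were basal vehicle for no effect and high inhibitor control for full effect; nearly all actives have a fitted effect of over 50% in size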
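Steps: plate 2000 CHO-M1 cells per well and culture 16–30 h; add compound and lithium; incubate 30 min, 37C; add d2-IP1 tracer and Eu cryptate anti-IP1 antibody in lysis buffer; read after 10 min at room temperature.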
KinaseGlo FLuc – Counterscreen for Luciferase (Kinase-Glo TM) Inhibition; Luciferin 4-monooxygenase (Photuris pensylvanica), Q27757; Kinase-Glo luciferase, ATP luminescence, 8 min; Potency, µM (doses to about 38.3 µM), without a hit: at the top dose activity change, negative = inhibition, hits mostly inhibitors; 200,000 tested, 0.28% active; note: nearly all actives have a fitted effect of over 60% in size
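Compounds were added to a substrate mix at pH 7.2 (50 mM imidazole, 10 uM ATP, within the enzyme's linear range), followed by Kinase-Glo detection reagent; luminescence was measured after 8 minutes at ambient temperature.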
ALDH1A1 block – qHTS Assay for Inhibitors of Aldehyde Dehydrogenase 1 (ALDH1A1); Purified ALDH1A1, NADH fluorescence, propionaldehyde substrate; Potency, µM (highest dose often 75.3 µM), inactives show top-dose activity, negative = inhibition, hits mostly inhibitors; 220,000 tested, 7.3% active; active = well fitted inhibition curve with a large enough effect, not every such curve was filed as active; inconclusive = small, poorly fitted or top-dose-only effect, or another doubt; inactive = no such curve, though single readings can be large or run the other way;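 note: plate controls were no enzyme wells and a reference inhibitor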
Target sequence (P00352 whole entry, looked up): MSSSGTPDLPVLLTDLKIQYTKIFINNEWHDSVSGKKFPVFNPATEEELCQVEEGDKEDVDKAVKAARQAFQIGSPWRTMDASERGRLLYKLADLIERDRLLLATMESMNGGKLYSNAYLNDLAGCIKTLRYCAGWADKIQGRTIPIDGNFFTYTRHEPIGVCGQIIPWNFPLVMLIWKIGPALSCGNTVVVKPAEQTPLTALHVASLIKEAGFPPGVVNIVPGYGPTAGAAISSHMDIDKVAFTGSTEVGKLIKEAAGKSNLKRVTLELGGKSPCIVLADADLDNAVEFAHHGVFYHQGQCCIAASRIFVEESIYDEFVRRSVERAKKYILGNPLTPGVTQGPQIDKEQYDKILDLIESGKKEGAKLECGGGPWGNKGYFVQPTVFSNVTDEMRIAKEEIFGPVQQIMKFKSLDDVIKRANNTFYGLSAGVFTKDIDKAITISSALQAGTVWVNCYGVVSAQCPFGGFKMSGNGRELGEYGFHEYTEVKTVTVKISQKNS
HPGD inh – qHTS Assay for Inhibitors of HPGD (15-Hydroxyprostaglandin Dehydrogenase); 15-hydroxyprostaglandin dehydrogenase [NAD(+)] (Homo sapiens), P15428; purified HPGD, NADH fluorescence kinetic, PGE2 substrate; Potency, µM, for inactives: top-dose activity change, negative = inhibition, actives largely listed as inhibitors; 150,000 tested, 4.3% active; AID 894, 2007; active = well fitted inhibition curve with a large enough effect, not every such curve was filed as active; inconclusive = small, poorly fitted or top-dose-only effect, or another doubt; inactive = no such curve, though single readings can be large or run the other way
Target sequence (P15428 whole entry, looked up): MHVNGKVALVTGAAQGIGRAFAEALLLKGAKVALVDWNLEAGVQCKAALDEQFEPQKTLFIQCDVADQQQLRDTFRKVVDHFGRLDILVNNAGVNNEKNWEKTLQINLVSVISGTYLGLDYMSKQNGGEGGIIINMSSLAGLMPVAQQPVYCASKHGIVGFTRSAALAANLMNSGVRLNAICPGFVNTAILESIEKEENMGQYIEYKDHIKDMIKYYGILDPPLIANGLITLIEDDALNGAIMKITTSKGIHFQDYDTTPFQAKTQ
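20 nM HPGD preincubated 15 min at room temperature with compound in 50 mM Tris-HCl pH 8, 0.01% Tween 20. Started with 1 mM NAD+ and 30 uM prostaglandin E2; NADH fluorescence (360/450 nm) read 5 times over 30-s intervals, last minus first.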
* = called active by the depositor; ? = inconclusive; / = no result shown; ! = a repeat was not active; [ ] = dose if it differs, or a comment. Unless noted, calls come from the whole dose curve; as a rule, active = well fitted curve in the direction sought with a large enough effect; inconclusive = small, poorly fitted or top-dose-only effect, or another doubt; inactive = no such curve, though single readings can be large; an effect the other way counts as inactive or inconclusive. Unless noted, % is set by controls: 0 for no effect and ±100 for the full control effect; potency is the fitted concentration of half-maximal effect.

SMILES	LMNA splice mod	IMPase Li cell	KinaseGlo FLuc	ALDH1A1 block	HPGD inh
COC(=O)Cc1ccc(O)c(N)c1	-7%[46 µM]	6%	-1%	28µM*	/
COC(=O)C1=NN(C(C)(C)CC(C)=O)C2C(=O)N(C3CCCCC3)C(=O)C12 (stereo not given)	22%[46 µM]	6%	1%	-6%	/
CCNC(=O)C/C(C)=N/NC(=O)C12CC3CC(CC(C3)C1)C2	10%	-30%[38.3 µM]	0%	4µM*	-13%
Cc1ccc(/C=N/N2CCN(Cc3ccccc3)CC2)o1	-2%	30%[38.3 µM]	-1%	?	-8%
COc1ccc(NC(=O)/C(Cl)=C(/Cl)S(=O)Cc2ccc(Cl)cc2)cn1 (stereo not given)	?	29%	-2%	0.35µM*	/
COc1ccc(C2C(C(=O)c3ccco3)=C(O)C(=O)N2c2nnc(C)s2)cc1 (stereo not given)	/	11µM*	1%	-13%	/
CCN(CCCNC(=O)c1c(C)cc(=O)oc1C)c1cccc(C)c1	-3%	30%[38.3 µM]	3%	10µM*	-18%
CCOC(=O)c1c(N)sc(C(=O)OC)c1C	/	-5%	6%	?	/
CCc1nnc(NC(=O)C2CCCN2S(=O)(=O)c2ccc(F)cc2)s1 (stereo not given)	1%	14%[38.3 µM]	0%	0%	-1%
Cc1nc2sc(C(=O)Nc3ccccc3)c(N)c2c(C)c1[N+](=O)[O-]	-7%[46 µM]	-3%	0%	7%	/
O=c1cc(-c2ccccc2)[nH]c2ccccc12	?	3%[38.3 µM]	4%	2%	13µM*
O=C(CCSCc1ccc(Cl)cc1)NCc1cccs1	/	-5%	0%	-9%	/
COC(=O)C1=C(O)/C(=C\c2cc(C)n(-c3ccccc3F)c2C)N=C1C	/	45%	-1%	11µM*	/
COC(=O)CSCC(=O)Nc1nnc(-c2cccc(C)c2)s1	?	-1%	2%	?	/
Cc1ccc(NC(=O)CCC(=O)OCC(=O)c2ccc(Oc3ccc([N+](=O)[O-])cc3)cc2)c(C)c1	1%	10%[38.3 µM]	-4%	22µM*	-5%
O=C1/C(=C/c2cccnc2)SC(=S)N1CC1CCCO1 (stereo not given)	-11%[46 µM]	7%	1%	5µM*	/
Cc1ccc(N/N=C/c2ccc3c(c2)OCCO3)cc1Cl	-9%	11%	-2%	13µM*	?
CC1CCCCN1S(=O)(=O)c1ccc(S(=O)(=O)N(Cc2ccccc2)Cc2ccco2)cc1 (stereo not given)	-10%	15%	0%	7.1µM*	-11%
C=CCn1c(SCC(=O)NCCCC)nc2scc(-c3ccco3)c2c1=O	-7%	4%	-1%	20µM*	-22%
N#C/C(=C\c1cn[nH]c1-c1ccc(Cl)cc1)C(=O)NCc1ccccc1	2%	44%[38.3 µM]	-5%	22µM*	?
CCc1ccc(-n2c(=O)c3c(C)c(C(=O)N(C)C)sc3n(Cc3ccccc3C#N)c2=O)cc1	-1%[46 µM]	/	/	/	/
Cc1cccnc1NCc1ccc(O)c2ncccc12	?	-5%[38.3 µM]	13%	20µM*	-27%
COc1ccccc1-n1cnnc1SCC(=O)c1c[nH]c2ccccc12	-10%	3%	0%	10µM*	-14%
CC(C)(C)OC(=O)N/N=C/c1ccc(N2CCOCC2)s1	?	5%	-1%	-16%	-20%
COc1ccc(C(=O)NC(=S)NCc2ccc(-c3nc4ccccc4o3)cc2)cc1OC	15%	-52%[38.3 µM]	-1%	5µM*	-21%
SMILES	LMNA splice mod	IMPase Li cell	KinaseGlo FLuc	ALDH1A1 block	HPGD inh
O=C(NCc1ccc2c(c1)OCO2)C1CCC(CNS(=O)(=O)c2cccc3nsnc23)CC1 (stereo not given)	5%	13%[38.3 µM]	-2%	?	-2%
Cc1nn(C2CCCCC2)c(N)c1-c1ccccc1	2%	-5%[38.3 µM]	2%	-3%	11µM*
CC(C)[C@H](Nc1ccc(S(=O)(=O)N2CCOCC2)cc1[N+](=O)[O-])C(=O)OCC(N)=O	2%	2%	0%	18µM*	-2%
CCC(=O)N1CCc2cc(S(=O)(=O)NCCCOC)ccc21	-4%	26%[38.3 µM]	-2%	20µM*	28µM*
CC(=O)C1=C(O)C(=O)N(Cc2ccco2)C1c1ccccc1F (stereo not given)	/	?	1%	10µM*	/
CN(N=O)C(=O)N[C@H]1C(O)OC(CO)[C@@H](O)[C@H]1O (stereo not given in full)	/	13%	0%	5%	-14%
c1ccc2c(-c3cc(C4CCNCC4)[nH]n3)cccc2c1	-5%[46 µM]	-10%	-5%	-5%	/
Cc1cc(-c2nnc3sc(-c4ccc(Cl)cc4Cl)nn23)n[nH]1	-1%	10µM*	1%	3%	-27%
NC(=O)c1c(NC(=O)CCCC(=O)O)sc2c1CCCCCC2	?	-12%	0%	6%	28µM*
COCCN=C1NN=C(c2ccc(NC(C)=O)cc2)CS1	-11%[46 µM]	5%	3%	?	/
O=C(O)c1c(Cl)c(Cl)c(Cl)c(Cl)c1-c1c2cc(I)c(=O)c(I)c-2oc2c(I)c(O)c(I)cc12	?	?	13µM*	32µM*	32µM*
OCCC1CN(Cc2c(O)ccc3ccccc23)CCN1CCc1ccccc1 (stereo not given)	?	12%	0%	11µM*	/
Cc1cc(C)cc(C(=O)n2nc(C)c(S(=O)(=O)N3CCCCCC3)c2C)c1	2%[46 µM]	/	/	/	/
Cc1ccccc1-c1cc(N2CCN(C)CC2)ncn1	0%	10%	/	12%	/
Cc1ccsc1/C=C/C1=Cc2c(sc(NC(=O)CSc3n[nH]c(N)n3)c2C#N)C(C)(C)C1	-1%	-7%[38.3 µM]	-1%	?	?
CC(C)(C)OC(=O)NCCCC1=CC2=CC(=O)C(C)(OC(=O)c3cccs3)C(=O)C2=CO1 (stereo not given)	/	13%	-11%	2%	-4%
O=C(NCCOC(=O)c1ccncc1)c1ccccc1	0%	-14%[38.3 µM]	-1%	10%	-8%
C=CCn1c(SCC(=O)NC2CCCC2)nc2scc(-c3ccco3)c2c1=O	15%	32%[38.3 µM]	18%	7.9µM*	?
CSc1ncc(C(=O)NCc2ccccc2)c(-c2ccccc2)n1	-6%[46 µM]	/	/	/	/
CCC1CN(C(=O)N2CCC(C(=O)N3CCN(c4ccccc4)CC3)CC2)c2ccccc2O1 (stereo not given)	-5%[46 µM]	/	/	/	/
CC(C)(C)C1CCC2(CC1)CCN(CCCN1CCOCC1)CC2	/	5%	-2%[7.66 µM]	-6%[13.5 µM]	1%
O=C(NNS(=O)(=O)c1ccccc1)C1CCN(S(=O)(=O)c2ccccc2)CC1	5%	-13%[38.3 µM]	-2%	?	-5%
CCn1cc(C(=O)N2CCN(c3ccccn3)CC2)c(=O)c2cc(S(=O)(=O)N(C)C3CCCCC3)ccc21	/	5%	0%	-12%	/
Cc1ccc(/C=N/N(Cc2ccccc2)c2ccccc2)o1	?	16%	0%	20µM*	/
Cc1ccc(NC(=S)Nc2ccc3cn[nH]c3c2)cc1C	-9%	/	/	?	/
CC1(C)OC(=O)C(=CNc2ncccn2)C(=O)O1	7%	-2%[38.3 µM]	1%	?	-7%
O=C1NC(c2cn(-c3ccccc3)nc2-c2cccs2)C(C(=O)c2cccnc2)C(O)(C(F)(F)F)N1 (stereo not given)	13%	16%[38.3 µM]	0%	?	0%
N#CC1(c2ccc(NC(=O)c3ccccc3)cc2)CCCC1	3%	4%[38.3 µM]	?	4.5µM*	-24%
